# LMNA splice mod: qHTS Assay for Modulators of Lamin A Splicing. HeLa LMNA splicing GFP/RFP minigene ratio, 48 h. 200,000 compounds, 0.01% hits. Potency, µM (titrated, usually from 46.1 µM), for inactives: top-dose ratio change, negative = inhibition, usual class: inhibitors; active means well fitted inhibition curve with a large enough effect in the signal ratio, with a control signal flat, not every such curve was filed as active; inconclusive means small, poorly fitted or top-dose-only effect, or effect the other way, or a change in a side signal; the % refers to the signal ratio; further: potency means the concentration at half of the fitted maximal effect
#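 Read-out is the ratio of GFP to DsRed2 object intensity, acquired by 488 nm laser-scanning cytometry on HeLa lamin A-EGFP minigene reporter cells. Compound incubation 48 hrs at 37 °C in Opti-MEM with 2% FBS; DMSO 0.5% final.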
# ALDH1A1 block: qHTS Assay for Inhibitors of Aldehyde Dehydrogenase 1 (ALDH1A1); Aldehyde dehydrogenase 1A1 (Homo sapiens), P00352; AID 1030, 2008; Potency, µM (highest dose often 75.3 µM), without a hit: top-dose activity, negative = inhibition, most hits filed as inhibitors; 220,000 compounds, 7.3% hits; Purified ALDH1A1, NADH fluorescence, propionaldehyde substrate;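 further: potency means the concentration at half of the fitted maximal effect; plate controls were no enzyme wells and a reference inhibitor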
# PNC inhibitor: High Content Assay for Compounds that inhibit the Assembly of the Perinucleolar Compartment; PC3M PTB-GFP, PNC prevalence imaging, 16 h; active compounds read low; activity change (PNC), negative = inhibition, % at 10 µM; 140,000 compounds, 3.1% hits; AID 2417, 2010;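 active means readout at or below -70, meaning at least 70% loss of cells showing the perinucleolar compartment, a nuclear body marking cancer cells; inconclusive means readout between -30 and a set limit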;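 further: plate controls were DMSO wells for no effect and camptothecin positive control wells for full effect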
#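 Read-out is percentage of cells bearing a perinucleolar compartment, from automated 20x imaging of fixed, Hoechst-stained PC3M PTB-GFP cells. Cells were seeded 4 h, then exposed 16 h to compound (23 nl of library stock) in duplicate plates.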
# IMPase cell inh: qHTS Assay for Identifying the Cell-Membrane Permeable IMPase Inhibitors | Inositol monophosphatase 1 (Rattus norvegicus), P97697 | 120,000 tested, under 10 active | CHO-M1 cells, IP1 accumulation, HTRF TR-FRET ratio | inhibition (IP1 accumulation), % at 46.1 µM; active means well fitted curve in the direction sought with a large enough effect in the signal ratio, not every such curve was filed as active; inconclusive means small, poorly fitted or top-dose-only effect, or a change in a side signal; inactive means no such curve, though single readings can be large or run the other way; the % refers to the signal ratio;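 further: cells stimulated with carbachol in lithium chloride buffer; plate controls were DMSO basal wells for no effect and reference inhibitor wells for full effect; higher means more IMPase inhibition seen as more IP1 and lower FRET ratio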
# Target sequence (P97697 whole entry, looked up): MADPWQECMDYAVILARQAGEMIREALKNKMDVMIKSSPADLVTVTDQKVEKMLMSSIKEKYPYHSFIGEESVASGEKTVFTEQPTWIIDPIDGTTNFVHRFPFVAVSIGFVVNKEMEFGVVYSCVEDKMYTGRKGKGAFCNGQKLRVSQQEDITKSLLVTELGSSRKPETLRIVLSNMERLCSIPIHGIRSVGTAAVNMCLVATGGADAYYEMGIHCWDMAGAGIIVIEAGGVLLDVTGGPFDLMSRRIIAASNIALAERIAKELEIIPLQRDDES
#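 The IP-One HTRF competitive assay in carbachol-stimulated CHO-M1 cells quantifies cellular IP1. Compounds spanned up to 46 uM final, and activity is expressed as AC50 from concentration-response fits of the ratio and donor data.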
# Luc counter: Counterscreen for Luciferase (Kinase-Glo TM) Inhibition | Kinase-Glo luciferase, ATP luminescence, 8 min | Potency, µM (highest dose often 38.3 µM), for inactives: at the highest dose activity change, negative = inhibition, actives largely listed as inhibitors | AID 1379, 2008 | 200,000 compounds, 0.28% hits; active means well fitted inhibition curve with a large enough effect; inconclusive means small, poorly fitted or top-dose-only effect; further: potency means the concentration at half of the fitted maximal effect; nearly all actives have a fitted effect of over 60% in size
#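 Compounds were added to a substrate mix at pH 7.2 (50 mM imidazole, 10 uM ATP, within the enzyme's linear range), followed by Kinase-Glo detection reagent; luminescence was measured after 8 minutes at ambient temperature.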
# HPGD inh: qHTS Assay for Inhibitors of HPGD (15-Hydroxyprostaglandin Dehydrogenase); Potency, µM, for inactives: at the highest dose activity change, negative = inhibition, actives largely listed as inhibitors; purified HPGD, NADH fluorescence kinetic, PGE2 substrate; 150,000 compounds, 4.3% hits; AID 894, 2007; further: potency means the concentration at half of the fitted maximal effect
# Target sequence (P15428 whole entry, looked up): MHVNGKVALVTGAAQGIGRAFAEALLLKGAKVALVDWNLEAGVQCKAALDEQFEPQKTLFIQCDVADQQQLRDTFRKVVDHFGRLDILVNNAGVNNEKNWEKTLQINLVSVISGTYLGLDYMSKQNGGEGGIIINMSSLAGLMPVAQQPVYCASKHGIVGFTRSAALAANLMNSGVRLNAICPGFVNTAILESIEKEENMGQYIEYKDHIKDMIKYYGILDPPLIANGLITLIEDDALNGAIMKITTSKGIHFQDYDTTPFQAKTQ
#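 20 nM HPGD preincubated 15 min at room temperature with compound in 50 mM Tris-HCl pH 8, 0.01% Tween 20. Started with 1 mM NAD+ and 30 uM prostaglandin E2; NADH fluorescence (360/450 nm) read 5 times over 30-s intervals, last minus first.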
# * marks the source's active call; other numbers are inactive results; ? = inconclusive; . = no result given; [ ] = remark or other dose. In the library only some 10% were active in any assay of this set; here they are far more common. Unless noted, the call rests on the fitted dose curve; in most records, active means well fitted inhibition curve with a large enough effect (not every such curve was filed as active); inconclusive means small, poorly fitted or top-dose-only effect, or another doubt; inactive means no such curve, though single readings can be large or run the other way. Unless noted, on the % scale 0 is the no-effect control and ±100 the full control effect.
SMILES,LMNA splice mod,ALDH1A1 block,PNC inhibitor,IMPase cell inh,Luc counter,HPGD inh
Cc1ccccc1CN1C(=O)c2ccccc2Sc2ccc(C(=O)NCc3ccccc3)cc21,-11%[46 µM],.,.,.,.,.
CC(=O)/C=C/n1c(=S)oc2ccccc21,?,7.9µM*,?,.,-6%,-21%
COc1ccc(-n2cnc3cc(C(=O)NCCN4CCOCC4)ccc32)cc1,.,-5%,.,.,0%,.
CN(c1ccc(Cl)cc1)S(=O)(=O)c1nnc(NC(=O)C2CCCCC2)s1,1%[46 µM],.,.,.,.,.
O=c1oc2ccccc2cc1O,.,1%,.,.,-6%,18µM*
Oc1ccc(-c2[nH]ncc2-c2ccc(Cl)cc2)c(O)c1,4%,2%,79,-19,-1%,-9%
FC(F)(F)c1cnc(Oc2ccccc2-c2nnco2)c(Cl)c1,5%,14%,-15,-5,-4%,-28%
COc1ccc(C)cc1-n1[nH]nnc1=S,?,10µM*,.,.,-3%,.
O=C(CCCC(=O)OCC(Cl)=C(Cl)Cl)Nc1ccccc1,-5%,-4%,-18,-1,1%,25µM*
CC1=C(C(=O)OC(C)C)C(c2cccc([N+](=O)[O-])c2)n2c(cc(=O)[nH]c2=S)N1 (stereo not given),?,8%,?,.,1%,28µM*
C=CCOC(=O)C(C(C)=O)C(NC(=O)OC)c1ccc2ccccc2c1 (stereo not given),.,4%[13.5 µM],.,.,.,.
CCOC(=O)CSc1[nH]c(=O)cc(C)c1C#N,6%,5%,-18,-8,-5%,-1%
O=C1c2cccnc2C(O)N1Cc1ccccc1 (stereo not given),-9%,2%,0,6,5%,0%
CCOC(=O)Cn1c(=O)n(CC2CCCO2)c2nc(-c3ccc(C)cc3)nc(C(N)=O)c21 (stereo not given),-11%[46 µM],.,.,.,.,.
Cc1cc(Cl)ccc1N(CC(=O)NCCSCc1ccco1)S(C)(=O)=O,?,13µM*,.,.,0%,.
COCCn1c(=O)c(-c2ccccc2)nc2cnc(OC)nc21,-2%,?,.,.,.,.
CCCCSc1nnc2c(n1)OC(c1ccc(Br)s1)Nc1ccccc1-2 (stereo not given),.,.,.,3,.,.
COc1ccccc1NS(=O)(=O)c1cc(NC(=O)c2cc[n+]([O-])cc2)ccc1N1CCCC1,-10%[46 µM],7.9µM*,.,.,4%,.
O=C(N(c1ccccc1)c1ccccc1)N(c1ccccc1)c1ccccc1,.,-13%,.,.,.,.
CCn1c(SCC(=O)N2CCCCC2C)nc2ccsc2c1=O (stereo not given),?,7.9µM*,?,4,-1%,?
O=C(O)CCn1c(SCc2ccccc2)nc2ccccc21,16%,5%,?,-3,-2%,-12%
O=C(COc1ccc(S(=O)(=O)NC2CCCCC2)cc1)NCCC1=CCCCC1,2%,7.1µM*,15,10,1%,-6%
CCOC(=O)C1(CCCc2ccccc2)CCN(C(=O)CCCn2cncn2)CC1,9%[46 µM],?,.,.,-2%,.
N#Cc1c(-c2c(Cl)cccc2Cl)noc1/C=C/Nc1ccc(C(=O)O)cc1,.,3.5µM*,.,.,-2%,.
Cc1ccc2c(c1C)NC(C(=O)O)C1CC=CC21 (stereo not given),?,13µM*,?,5,-13%,10µM*
CCCN(CCC)C1=N/C(=C\c2ccco2)C(=O)N1c1ccccc1,6%,14µM*,17,4,13%,?
Cc1noc(C)c1C(=O)N1CCC[C@@]2(CCN(c3ncccn3)C2)C1,.,7%,.,.,0%,-17%
O=C(CSc1nc2ccccc2c(=O)n1Cc1ccc(C(=O)NC2CC2)cc1)NCc1ccco1,?,-8%,-17,0,-1%,2.8µM*

# High-throughput results: PubChem BioAssay, National Center for Advancing Translational Sciences (NCATS)
